Reference: PubChem BioAssay (EPA / NIEHS)
“And” between values parts separate entries of the source, which are not always exact repeats. Equal entries are not always repeated. More than one record can exist for a structure, and the calls need not agree. The source made the active and inactive calls. The calls were made as follows: active = hit-call score of the fitted dose curve at least 0.9, where 1 is the maximum; inactive = score below 0.9.

Columns and labels:
[1] = molecular target: Bile acid receptor (Homo sapiens) (UniProt Q96RI1); assay: ATG_IR1_CIS: Attagene CIS-FACTORIAL HepG2 Assay for human Nuclear Receptor Subfamily 1 Group H Member 4 (NR1H4), IR1 submotif (AID 2282946); details: IR1 reporter transcription, actives raise or lower the signal
Procedure, shortened: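 HepG2 cells transiently transfected with multiple cis-promoter-driven reporter units to measure endogenous transcription factor activity; 24 h exposure. Reporter mRNA read by RT-PCR, FAM labelling, HpaI digestion and capillary electrophoresis. Bidirectional fit versus DMSO.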

[2] = ATG_GRE_CIS: Attagene CIS-FACTORIAL HepG2 Assay for human Glucocorticoid Response Elements (GRE) (AID 2282947); details: HepG2 GRE cis-reporter, Attagene multiplex mRNA; actives raise or lower the signal
Procedure, shortened: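 Endogenous transcription factor activity is read through cis-element reporter constructs transiently transfected into HepG2 cells. After 24 h treatment, labelled RT-PCR products are resolved by capillary electrophoresis; DMSO sets baseline for bidirectional curve fitting.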

[3] = ATG_ISRE_CIS: Attagene CIS-FACTORIAL HepG2 Assay for human Interferon Regulatory Factor 1 (IRF1) binding to an Interferon-Stimulated Response Element (ISRE) (AID 2282948); details: HepG2 ISRE cis-reporter (Attagene), mRNA transcription readout; actives raise or lower the signal
Procedure, shortened: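 Quantitation relies on labelled RT-PCR fragments separated by capillary electrophoresis. Human HepG2 cells bearing cis-promoter reporter constructs were treated 24 h; DMSO served as baseline for bidirectional fitting.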

[4] = ATG_M_32_CIS: Attagene CIS-FACTORIAL HepG2 Assay for M32 Transcription Factor (Internal Marker) (AID 2282949); details: HepG2 Attagene cis-factorial M32 reporter, mRNA; actives raise or lower the signal;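 also: background control marker of the multiplexed CIS panel rather than a real target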
Procedure, shortened: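 Internal background marker read-out: RT-PCR/capillary electrophoresis fluorescence of reporter transcripts from transiently transfected HepG2 cells after 24 h chemical exposure. Activity fitted bidirectionally relative to DMSO negative control.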

[5] = ATG_M_06_CIS: Attagene CIS-FACTORIAL HepG2 Assay for M06 Transcription Factor (Internal Marker) (AID 2282950); details: HepG2 Attagene CIS-FACTORIAL M06 internal marker reporter; actives raise or lower the signal
Procedure, shortened: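 Fluorescence-labelled RT-PCR products from cis-promoter reporter units, cut with HpaI and resolved by capillary electrophoresis, give the signal. Cells are human HepG2, dosed for 24 h. Serves as background control, fitted relative to DMSO.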

[6] = molecular target: Hypoxia-inducible factor 1-alpha (Homo sapiens) (UniProt Q16665); assay: ATG_HIF1a_CIS: Attagene CIS-FACTORIAL HepG2 Assay for human Hypoxia Inducible Factor 1 (HIF1A) (AID 2282951); details: HepG2 Attagene cis-factorial HIF1a reporter transcription; actives raise or lower the signal
Procedure, shortened: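 Measures endogenous transcription-factor activity through cis-regulated reporter mRNA in HepG2. Cells dosed 24 h; transcripts quantified by RT-PCR with 6-FAM-labelled products separated by capillary electrophoresis; DMSO serves as negative control.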

[7] = molecular target: Hepatocyte nuclear factor 6 (Homo sapiens) (UniProt Q9UBC0); assay: ATG_HNF6_CIS: Attagene CIS-FACTORIAL HepG2 Assay for human Hepatocyte Nuclear Factor 6 (HNF6) (AID 2282952); details: HepG2 Attagene cis-factorial HNF6 reporter transcription; actives raise or lower the signal
Procedure, shortened: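 Transiently transfected HepG2 cells expressing cis-regulated reporter transcription units were exposed to chemical for 24 h in a 24-well format. Reporter transcript abundance was determined by fluorescence capillary electrophoresis.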

[8] = molecular target: Heat shock factor protein 1 (Homo sapiens) (UniProt Q00613); assay: ATG_HSE_CIS: Attagene CIS-FACTORIAL HepG2 Assay for human Heat Shock Transcription Factor 1 (HSE) (AID 2282953); details: HepG2 HSE cis-reporter, Attagene RNA transcription; actives raise or lower the signal
Procedure, shortened: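 After a 24 h incubation with test chemical, transfected HepG2 cells were harvested for RNA; reporter transcripts were measured by RT-PCR and capillary electrophoresis. Values reflect gain or loss of signal relative to DMSO.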

[9] = ATG_PBREM_CIS: Attagene CIS-FACTORIAL HepG2 Assay for human Phenobarbital-responsive Enhancer Module (PBREM) (AID 2282955); details: HepG2 PBREM cis-reporter, Attagene multiplexed transcription; actives raise or lower the signal
Procedure, shortened: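 Fluorescence of labelled reporter cDNA fragments, resolved by capillary electrophoresis, gives mRNA induction in transfected HepG2 cells treated for 24 h; DMSO serves as negative control and baseline.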

[10] = molecular target: Paired box protein Pax-6 (Homo sapiens) (UniProt P26367); assay: ATG_Pax6_CIS: Attagene CIS-FACTORIAL HepG2 Assay for human Paired Box 6 (PAX6) (AID 2282956); details: HepG2 CIS-FACTORIAL PAX6 reporter transcription, RNA readout; actives raise or lower the signal
Procedure, shortened: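 After twenty-four hours of chemical exposure, transfected HepG2 cells are harvested for RNA. Cis-promoter reporter transcripts are amplified, fluorescently labelled and sized by capillary electrophoresis, with gain and loss of signal scored against DMSO.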

[11] = ATG_PPRE_CIS: Attagene CIS-FACTORIAL HepG2 Assay for human Peroxisome Proliferator-activated Response Element (PPRE) (AID 2282958); details: HepG2 PPRE cis-element reporter, Attagene transcription factor profiling; actives raise or lower the signal
Procedure, shortened: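 Cells are first transfected transiently with the multiplexed reporter library, then dosed for 24 h. Total RNA is reverse-transcribed, amplified, fluorescently end-labeled and HpaI-cut before capillary electrophoresis; activity is fitted bidirectionally against DMSO controls.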

[12] = ATG_RORE_CIS: Attagene CIS-FACTORIAL HepG2 Assay for human RAR-related Orphan Receptor Element (RORE) (AID 2282959); details: HepG2 Attagene cis-factorial RORE reporter, mRNA; actives raise or lower the signal
Procedure, shortened: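 Cells were HepG2 carrying transfected cis-regulated reporter constructs, dosed for 24 hours. Total RNA was reverse-transcribed and reporter cDNA amplified, fluorescently labeled and sized by capillary electrophoresis. Activity was fitted bidirectionally relative to DMSO.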

[13] = ATG_Sox_CIS: Attagene CIS-FACTORIAL HepG2 Assay for human SRY-box transcription factor (SOX) (AID 2282960); details: HepG2 Attagene cis-factorial SOX reporter, mRNA; actives raise or lower the signal
Procedure, shortened: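 Transient MRTU transfection of HepG2; 24 h compound incubation; TriZol RNA, oligo(dT) RT, PCR, 6-FAM primer extension, HpaI cut, CE. Bidirectional fit, DMSO = baseline.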

[14] = molecular target: Transcription factor Sp1 (Homo sapiens) (UniProt P08047); assay: ATG_Sp1_CIS: Attagene CIS-FACTORIAL HepG2 Assay for human Specificity Protein 1 (Sp1) (AID 2282961); details: HepG2 Sp1 cis-reporter transcription, actives raise or lower the signal
Procedure, shortened: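 Endogenous Sp1 activity was gauged in human liver HepG2 cells bearing transfected reporter units under a cis-regulating promoter. After 24 h dosing, reporter mRNA was quantified by RT-PCR with capillary electrophoresis, and activity fitted bidirectionally versus DMSO.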

[15] = ATG_SREBP_CIS: Attagene CIS-FACTORIAL HepG2 Assay for human Sterol Regulatory Element Binding (SREBP) (AID 2282962); details: HepG2 Attagene cis-factorial SREBP reporter, mRNA; actives raise or lower the signal
Procedure, shortened: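 Twenty-four hours after chemical dosing of transfected HepG2 cultures, reporter RNA was converted to cDNA, amplified, end-labelled with 6-FAM and resolved by capillary electrophoresis. Responses were fitted relative to DMSO.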

[16] = molecular target: Signal transducer and activator of transcription 3 (Homo sapiens) (UniProt P40763); assay: ATG_STAT3_CIS: Attagene CIS-FACTORIAL HepG2 Assay for human Signal Transducer and Activator of Transcription 3 (STAT3) (AID 2282963); details: HepG2, Attagene cis-factorial STAT3 reporter transcription; actives raise or lower the signal
Procedure, shortened: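 Values derive from bidirectional fits relative to DMSO of reporter mRNA levels, measured by RT-PCR with capillary electrophoresis, in HepG2 cells carrying transiently transfected cis-regulated reporter units and exposed 24 h.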

[17] = ATG_TA_CIS: Attagene CIS-FACTORIAL HepG2 Assay for human TA Basal Promoter (AID 2282964); details: HepG2 Attagene CIS-factorial TA basal promoter reporter; actives raise or lower the signal
Procedure, shortened: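 Multiplexed mRNA reporter assay, HepG2, 24 h. Reporter cDNA amplified, 6-FAM primer-extended, HpaI-cut, CE-sized; DMSO = negative control and baseline.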

[18] = ATG_TCF_b_cat_CIS: Attagene CIS-FACTORIAL HepG2 Assay for human T-Cell-Factor with beta-catenin (TCF/b-cat) (AID 2282965); details: HepG2 TCF/beta-catenin cis-reporter transcription, actives raise or lower the signal
Procedure, shortened: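 HepG2, transient MRTU transfection, cis-element-driven reporters (endogenous TFs). 24 h compound exposure. Readout: reporter mRNA by RT-PCR + 6-FAM primer extension, HpaI digest, capillary electrophoresis. Gain/loss fit vs DMSO baseline.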

[19] = ATG_MRE_CIS: Attagene CIS-FACTORIAL HepG2 Assay for human Metal Responsive Element (MRE) (AID 2282954); details: HepG2 MRE cis-reporter transcription, Attagene multiplex; actives raise or lower the signal
Procedure, shortened: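 Fluorescent reporter fragments separated by capillary electrophoresis give mRNA induction for the MRE unit after 24 h treatment of transfected HepG2 cells. Endogenous transcription-factor activity is read; DMSO serves as negative control and baseline.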

[20] = ATG_PXRE_CIS: Attagene CIS-FACTORIAL HepG2 Assay for human Pregnane X Receptor Element (PXRE) (AID 2282957); details: HepG2 Attagene CIS-FACTORIAL PXRE reporter, mRNA; actives raise or lower the signal
Procedure, shortened: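 Cis-element reporter mRNA in human hepatoma HepG2 cells is measured 24 h post-dosing by RT-PCR, primer-extension labeling and capillary electrophoresis; gain or loss of signal is fitted relative to DMSO.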

Measured: AC50

Chain of Transcription factor Sp1 (Homo sapiens) (P08047 whole entry, looked up): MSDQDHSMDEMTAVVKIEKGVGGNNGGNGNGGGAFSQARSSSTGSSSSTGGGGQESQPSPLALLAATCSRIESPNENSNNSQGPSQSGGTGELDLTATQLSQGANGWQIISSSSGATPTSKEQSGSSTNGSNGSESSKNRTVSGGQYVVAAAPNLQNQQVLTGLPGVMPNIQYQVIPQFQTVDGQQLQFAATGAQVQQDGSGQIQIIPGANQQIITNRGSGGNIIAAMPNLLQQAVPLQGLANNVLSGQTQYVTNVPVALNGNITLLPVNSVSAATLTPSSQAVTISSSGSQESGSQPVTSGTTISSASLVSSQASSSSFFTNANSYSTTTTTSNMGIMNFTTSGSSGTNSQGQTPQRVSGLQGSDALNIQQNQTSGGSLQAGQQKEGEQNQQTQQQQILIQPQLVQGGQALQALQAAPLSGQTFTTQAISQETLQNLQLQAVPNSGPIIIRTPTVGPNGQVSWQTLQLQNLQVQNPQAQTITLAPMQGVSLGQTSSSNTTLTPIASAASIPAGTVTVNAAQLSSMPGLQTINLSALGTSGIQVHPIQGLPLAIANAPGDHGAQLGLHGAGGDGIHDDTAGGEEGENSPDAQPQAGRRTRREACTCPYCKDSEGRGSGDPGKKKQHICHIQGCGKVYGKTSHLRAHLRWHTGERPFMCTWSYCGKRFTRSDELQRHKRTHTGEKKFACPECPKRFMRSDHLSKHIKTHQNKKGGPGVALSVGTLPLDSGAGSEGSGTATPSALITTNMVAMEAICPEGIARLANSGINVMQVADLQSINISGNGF
Chain of Signal transducer and activator of transcription 3 (Homo sapiens) (P40763 whole entry, looked up): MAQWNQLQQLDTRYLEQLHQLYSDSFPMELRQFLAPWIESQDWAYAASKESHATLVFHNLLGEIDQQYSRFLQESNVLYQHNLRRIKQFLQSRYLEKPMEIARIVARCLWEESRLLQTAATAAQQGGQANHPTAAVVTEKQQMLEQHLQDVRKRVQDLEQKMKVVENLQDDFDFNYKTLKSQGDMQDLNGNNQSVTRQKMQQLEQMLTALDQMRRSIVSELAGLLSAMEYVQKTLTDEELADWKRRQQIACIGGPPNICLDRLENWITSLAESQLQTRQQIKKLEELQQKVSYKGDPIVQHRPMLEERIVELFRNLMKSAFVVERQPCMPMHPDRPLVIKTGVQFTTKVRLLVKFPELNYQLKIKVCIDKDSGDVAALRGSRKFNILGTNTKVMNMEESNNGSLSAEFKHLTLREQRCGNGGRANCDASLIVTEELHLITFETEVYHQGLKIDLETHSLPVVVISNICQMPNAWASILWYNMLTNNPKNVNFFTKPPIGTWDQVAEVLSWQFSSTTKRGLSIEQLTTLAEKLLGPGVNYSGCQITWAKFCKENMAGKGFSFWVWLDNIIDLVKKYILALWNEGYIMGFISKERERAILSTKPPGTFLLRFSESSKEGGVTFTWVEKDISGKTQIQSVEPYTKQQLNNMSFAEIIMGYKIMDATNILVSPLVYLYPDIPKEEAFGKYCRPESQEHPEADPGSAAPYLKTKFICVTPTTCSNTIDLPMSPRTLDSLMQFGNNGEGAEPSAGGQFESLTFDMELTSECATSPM
Chain of Bile acid receptor (Homo sapiens) (Q96RI1 whole entry, looked up): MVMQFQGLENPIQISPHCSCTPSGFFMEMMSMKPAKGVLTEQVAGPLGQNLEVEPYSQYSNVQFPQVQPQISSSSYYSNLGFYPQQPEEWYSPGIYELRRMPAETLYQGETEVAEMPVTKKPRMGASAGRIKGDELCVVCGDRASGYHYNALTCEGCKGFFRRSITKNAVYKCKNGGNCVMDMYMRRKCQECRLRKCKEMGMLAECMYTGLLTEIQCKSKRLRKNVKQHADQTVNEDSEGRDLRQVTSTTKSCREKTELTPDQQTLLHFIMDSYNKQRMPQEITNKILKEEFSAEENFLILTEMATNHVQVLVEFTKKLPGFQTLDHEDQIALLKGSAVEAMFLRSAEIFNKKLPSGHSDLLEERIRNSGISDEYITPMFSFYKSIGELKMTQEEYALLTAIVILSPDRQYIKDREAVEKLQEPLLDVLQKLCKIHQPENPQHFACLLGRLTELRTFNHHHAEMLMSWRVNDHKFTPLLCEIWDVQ
Chain of Hepatocyte nuclear factor 6 (Homo sapiens) (Q9UBC0 whole entry, looked up): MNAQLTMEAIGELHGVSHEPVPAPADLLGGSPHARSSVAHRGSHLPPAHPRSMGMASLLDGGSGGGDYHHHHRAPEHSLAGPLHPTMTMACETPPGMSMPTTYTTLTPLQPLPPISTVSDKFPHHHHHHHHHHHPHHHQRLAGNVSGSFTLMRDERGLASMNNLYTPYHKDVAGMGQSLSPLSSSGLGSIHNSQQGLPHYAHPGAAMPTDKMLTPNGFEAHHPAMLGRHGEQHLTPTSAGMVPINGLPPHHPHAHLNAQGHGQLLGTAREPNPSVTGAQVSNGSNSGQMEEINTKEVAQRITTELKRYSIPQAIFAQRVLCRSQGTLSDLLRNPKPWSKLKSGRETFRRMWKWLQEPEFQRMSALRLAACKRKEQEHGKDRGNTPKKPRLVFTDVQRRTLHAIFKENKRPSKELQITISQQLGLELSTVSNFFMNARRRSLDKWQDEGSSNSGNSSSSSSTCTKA
Chain of Hypoxia-inducible factor 1-alpha (Homo sapiens) (Q16665 whole entry, looked up): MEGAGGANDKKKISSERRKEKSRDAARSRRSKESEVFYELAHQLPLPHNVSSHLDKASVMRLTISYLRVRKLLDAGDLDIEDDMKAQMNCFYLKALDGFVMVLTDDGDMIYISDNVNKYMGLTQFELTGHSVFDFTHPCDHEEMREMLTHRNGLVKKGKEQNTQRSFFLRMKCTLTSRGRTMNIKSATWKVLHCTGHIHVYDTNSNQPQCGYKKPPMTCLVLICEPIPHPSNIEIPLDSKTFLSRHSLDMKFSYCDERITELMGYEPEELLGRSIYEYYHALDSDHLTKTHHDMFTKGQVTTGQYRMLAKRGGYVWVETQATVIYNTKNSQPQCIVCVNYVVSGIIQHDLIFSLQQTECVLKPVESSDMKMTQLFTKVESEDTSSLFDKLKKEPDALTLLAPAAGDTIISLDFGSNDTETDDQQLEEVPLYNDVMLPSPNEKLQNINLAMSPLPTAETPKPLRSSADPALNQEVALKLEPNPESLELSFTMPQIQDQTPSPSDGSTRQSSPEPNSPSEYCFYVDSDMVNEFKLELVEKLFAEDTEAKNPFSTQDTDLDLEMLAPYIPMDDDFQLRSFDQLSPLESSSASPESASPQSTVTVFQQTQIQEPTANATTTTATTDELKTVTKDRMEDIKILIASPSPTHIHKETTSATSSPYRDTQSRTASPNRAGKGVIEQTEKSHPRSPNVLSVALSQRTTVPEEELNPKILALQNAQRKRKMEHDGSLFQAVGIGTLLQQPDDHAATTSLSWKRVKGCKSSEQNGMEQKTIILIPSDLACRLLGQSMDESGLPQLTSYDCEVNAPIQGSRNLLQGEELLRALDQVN
Chain of Heat shock factor protein 1 (Homo sapiens) (Q00613 whole entry, looked up): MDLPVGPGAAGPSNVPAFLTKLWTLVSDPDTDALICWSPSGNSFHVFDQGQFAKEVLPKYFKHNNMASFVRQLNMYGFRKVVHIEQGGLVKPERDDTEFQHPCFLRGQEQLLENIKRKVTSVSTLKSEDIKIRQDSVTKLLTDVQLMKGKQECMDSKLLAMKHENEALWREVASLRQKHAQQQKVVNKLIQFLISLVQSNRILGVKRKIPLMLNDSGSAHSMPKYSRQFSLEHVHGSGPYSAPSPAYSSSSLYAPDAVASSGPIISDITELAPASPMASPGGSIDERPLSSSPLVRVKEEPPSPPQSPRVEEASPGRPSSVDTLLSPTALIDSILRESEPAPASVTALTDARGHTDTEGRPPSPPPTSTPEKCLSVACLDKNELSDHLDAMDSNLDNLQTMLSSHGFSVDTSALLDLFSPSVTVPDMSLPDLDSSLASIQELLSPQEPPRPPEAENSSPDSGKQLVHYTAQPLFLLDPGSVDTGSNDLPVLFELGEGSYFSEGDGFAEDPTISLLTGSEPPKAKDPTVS
Chain of Paired box protein Pax-6 (Homo sapiens) (P26367 whole entry, looked up): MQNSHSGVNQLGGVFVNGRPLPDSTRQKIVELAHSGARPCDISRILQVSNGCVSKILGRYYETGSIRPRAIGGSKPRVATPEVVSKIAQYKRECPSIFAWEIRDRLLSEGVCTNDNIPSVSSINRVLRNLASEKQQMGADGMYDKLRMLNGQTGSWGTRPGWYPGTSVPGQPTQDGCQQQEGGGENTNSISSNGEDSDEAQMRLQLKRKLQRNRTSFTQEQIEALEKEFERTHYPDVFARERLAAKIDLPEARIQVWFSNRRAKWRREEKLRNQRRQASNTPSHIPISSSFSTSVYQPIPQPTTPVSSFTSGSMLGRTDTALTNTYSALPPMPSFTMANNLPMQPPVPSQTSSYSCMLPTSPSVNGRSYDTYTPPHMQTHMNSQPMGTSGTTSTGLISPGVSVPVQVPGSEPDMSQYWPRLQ

CCN(CC)C(=O)Cl
inactive: [1] | [2] | [3] | [4] | [5] | [6] | [7] | [8] | [9] | [10] | [11] | [12] | [13] | [14] | [15] | [16] | [17] | [18]

CC(C)(OO)c1ccccc1
inactive: [1] | [2] | [3] | [4] | [5] | [6] | [7] | [8] | [19] | [9] | [10] | [20] | [11] | [12] | [15] | [16] | [17] | [18]

CC(=[OH+])/C=C(/C)[O-].CC(=[OH+])/C=C(/C)[O-].CC(=[OH+])/C=C(/C)[O-].[Al]
inactive: [1] | [2] | [3] | [4] | [5] | [6] | [7] | [8] | [10] | [20] | [11] | [12] | [14] | [15] | [16] | [17]

CC(C)(c1ccccc1)c1ccc(O)c(C(C)(C)c2ccccc2)c1
active: [1] 2.78 µM | [6] 11.1 µM | [8] 17.9 µM | [19] 13.3 µM | [9] 0.42 µM | [10] 12.7 µM | [20] 156 nM | [11] 3.04 µM | [14] 7.78 µM | [15] 4.24 µM
inactive: [2] | [3] | [5] | [7] | [12] | [13] | [16] | [18]

c1cc[c]([Hg][c]2ccccc2)cc1
inactive: [1] | [2] | [3] | [4] | [5] | [6] | [7] | [8] | [10] | [20] | [11] | [13] | [15] | [16] | [17]
active: [19] 14.4 µM | [12] 25.6 µM | [14] 24.5 µM

CCC[CH2][Sn]([Cl])([Cl])[Cl]
inactive: [1] | [2] | [3] | [5] | [6] | [7] | [8] | [19] | [9] | [10] | [20] | [11] | [12] | [15] | [16] | [17] | [18]

CC(C)(C)CC(C)(C)c1ccc(O)cc1
inactive: [1] | [2] | [3] | [4] | [5] | [6] | [7] | [8] | [19] | [10] | [12] | [13] | [14] | [15] | [16] | [17] | [18]
active: [1] 16.3 µM | [3] 8.06 µM | [6] 0.932 nM and 20.1 µM | [20] 3.34 µM [middle of 4 runs] | [15] 14.1 µM | [18] 18.2 µM
